Test [1] can be described thus: AP1 Signaling Pathway (AID 357).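 Note: ME-180 reporter cells stimulated with EGF at its EC50 level; % is set by controls: 0 for no effect and ±100 for the full control effect.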 The following applies: ME-180 AP-1-bla reporter, EGF-induced, beta-lactamase ratio, 5 h; at 17.2 µM (top of the series) unless noted. In outline: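 Modulation of EGF-driven AP-1 transcription was assessed with a beta-lactamase reporter in ME-180 cells. Compound and EC50 EGF were co-incubated 5 hours at 37 °C before 2.5-hour CCF4 loading at room temperature and dual-emission reading.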

Test [2] deals with Cytochrome P450 1A2 (Homo sapiens) (UniProt P05177). Kind of test: p450-cyp1a2 (AID 410; calls by dose curve; note: potency is the fitted concentration of half-maximal effect;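 for activity change, negative = inhibition: -100% = full effect of reference inhibitor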). Summed up:
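20nM CYP1A2, 100uM Luciferin-ME (=Km), 100mM KPO4; cpd 10 min RT; +NADPH regen, 60 min RT; stop/detect 20 min; luminescence. Normalized to furafylline 57 uM = full inhibition.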

Test [3] in a line: Stat Signaling Pathway (AID 446).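 Note: ME-180 cervical cancer cells given 40 pM IL-6 alongside compound; SIE-controlled beta-lactamase reporter measured as 460/530 nm FRET emission ratio; % is set by controls: 0 for no effect and ±100 for the full control effect.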 Particulars: ME-180 SIE beta-lactamase reporter, IL-6 stimulated, 5 h; at 17.2 µM (top of the series) unless noted. In outline:
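FRET read-out (405 nm excitation, 460/530 nm emission) of a beta-lactamase reporter under a STAT-inducible element in ME-180 cervical carcinoma cells. Cells with compound receive 40 pM IL-6 for 5 h. Values are normalised to AC90 stimulation and AC90 JAK-inhibitor controls.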

The target of test [4] is Glucocorticoid receptor (Homo sapiens) (UniProt P04150). The test is described as follows: GR-GFP Redistribution (AID 450;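 active = compounds whose dose series gives a full or clear partial fitted curve of increased nuclear translocation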; note: potency is the fitted concentration of half-maximal effect).
Chain of Glucocorticoid receptor (Homo sapiens) (P04150 whole entry, looked up, the tested form may be a part): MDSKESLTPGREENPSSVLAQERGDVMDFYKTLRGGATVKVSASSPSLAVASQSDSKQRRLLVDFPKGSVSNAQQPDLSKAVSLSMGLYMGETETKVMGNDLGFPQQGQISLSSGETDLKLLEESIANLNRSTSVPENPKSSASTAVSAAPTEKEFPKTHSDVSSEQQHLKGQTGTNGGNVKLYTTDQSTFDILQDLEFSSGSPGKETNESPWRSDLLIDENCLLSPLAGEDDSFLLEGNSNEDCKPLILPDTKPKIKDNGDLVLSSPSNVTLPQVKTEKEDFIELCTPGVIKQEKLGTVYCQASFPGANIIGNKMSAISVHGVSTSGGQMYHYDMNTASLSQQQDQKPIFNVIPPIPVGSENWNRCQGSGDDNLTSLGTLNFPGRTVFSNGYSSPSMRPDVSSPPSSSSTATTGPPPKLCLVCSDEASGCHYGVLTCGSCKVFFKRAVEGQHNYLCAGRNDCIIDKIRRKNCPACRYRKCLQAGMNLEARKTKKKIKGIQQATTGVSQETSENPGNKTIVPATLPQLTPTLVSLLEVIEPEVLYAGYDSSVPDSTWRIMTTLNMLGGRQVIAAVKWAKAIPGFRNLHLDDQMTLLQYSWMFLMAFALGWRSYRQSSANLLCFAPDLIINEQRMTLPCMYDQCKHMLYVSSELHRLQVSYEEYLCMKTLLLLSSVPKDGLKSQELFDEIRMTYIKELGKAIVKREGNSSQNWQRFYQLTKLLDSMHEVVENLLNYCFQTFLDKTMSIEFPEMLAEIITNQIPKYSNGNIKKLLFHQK
The target is the same in test [5]. Kind of test: GR-EFC Redistribution (AID 451; calls by dose curve; note: potency is the fitted concentration of half-maximal effect). Particulars: CHO-K1 GR-EFC translocation, beta-gal luminescence, 2 h. In outline: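 CHO-K1 cells stably expressing nuclear-localized β-gal enzyme acceptor and GR fused C-terminally to the enzyme donor fragment; ligand-driven nuclear translocation restores β-gal by complementation. Compounds titrated up to 46 uM final, 2 h at 37 °C; luminescence read.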

Test [6] concerns the target Mitogen-activated protein kinase 10 (Mus musculus) (UniProt Q61831). Kind of test: JNK3 AlphaScreen Assay (AID 530).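 Note: kinase came from lysate of stimulated human HepG2 cells; signal reports phosphorylation of biotinylated GST-cJun 1-79 at Ser73 with 10 µM ATP; % is set by controls: 0 for no effect and ±100 for the full control effect.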 Summed up: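 Biotinylated GST-cJun(1-79) served as substrate for JNK3 in HepG2 lysates stimulated with IL-1beta and TNF-alpha. ATP was 10 uM final, pH 7.6. Ser73 phosphorylation was quantified by AlphaScreen (680 nm excitation).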
Test [7] addresses 3',5'-cyclic-AMP phosphodiesterase 4B (Homo sapiens) (UniProt Q07343). The test is described as follows: qHTS Assay for Inhibitors of PDE-IV (AID 607; active = well fitted activation curve with a large enough effect in the main read-out, with a control signal flat, not every such curve was filed as active; note: % of control where 0% means no effect). Summed up:
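Cell-based read-out of cAMP via a modified cyclic nucleotide-gated channel and membrane potential dye (535/590 nm) in HEK293 cells expressing PDE4 endogenously. Compounds tested up to 22.9 uM final; 100 uM RO 20-1724 reference.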

For test [8], the target named is Cytochrome P450 2C9 (Homo sapiens) (UniProt P11712). The test is described as follows: qHTS Assay for Inhibitors and Substrates of Cytochrome P450 2C9 (AID 883; active = well fitted curve in the direction sought with a large enough effect; an effect the other way counts as inactive or inconclusive; note: potency is the fitted concentration of half-maximal effect; nearly all actives have a fitted effect of over 60% in size). In outline: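 Human CYP2C9 (10nM) hydroxylated Luciferin-H (100uM, at its KM) to luciferin in 25mM KPO4. Compound was preincubated 10 min at 37C, then NADPH regeneration started a 60 min reaction at 37C. Luminescence was read after detection reagent, normalized to 57uM sulphaphenazole.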

Test [9] can be described thus: NFAT Signaling Pathway (AID 444).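 Note: carbachol stimulus at about its EC50 of 1 µM final; % is set by controls: 0 for no effect and ±100 for the full control effect.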 The following applies: Jurkat NFAT-bla M1, carbachol, beta-lactamase ratio, 5 h; at 17.2 µM (top of the series) unless noted. In outline:
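Jurkat cells carrying an NFAT-driven β-lactamase reporter and co-transfected muscarinic M1 receptor were treated with compound plus carbachol (1 uM final, an EC50 level) for 5 h at 37 °C. CCF4 loading followed for 1 h at RT; 460/530 nm ratio gave %activity.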

Test [10] deals with Cytochrome P450 3A4 (Homo sapiens) (UniProt P08684). The test is described as follows: qHTS Assay for Activators of Cytochrome P450 3A4 (AID 885; active = well fitted curve in the direction sought with a large enough effect; an effect the other way counts as inactive or inconclusive; note: nearly all actives have a fitted effect of over 65% in size). Summed up: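 Luminescent readout of luciferin formed from 25 uM Luciferin-PPXE (KM level) by 20 nM CYP3A4 in 200 mM KPO4, with 60 min NADPH-driven reaction at room temperature after 10 min compound exposure. Ketoconazole (57 uM) defined 100% inhibition.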
Chain of Cytochrome P450 3A4 (Homo sapiens) (P08684 whole entry, looked up): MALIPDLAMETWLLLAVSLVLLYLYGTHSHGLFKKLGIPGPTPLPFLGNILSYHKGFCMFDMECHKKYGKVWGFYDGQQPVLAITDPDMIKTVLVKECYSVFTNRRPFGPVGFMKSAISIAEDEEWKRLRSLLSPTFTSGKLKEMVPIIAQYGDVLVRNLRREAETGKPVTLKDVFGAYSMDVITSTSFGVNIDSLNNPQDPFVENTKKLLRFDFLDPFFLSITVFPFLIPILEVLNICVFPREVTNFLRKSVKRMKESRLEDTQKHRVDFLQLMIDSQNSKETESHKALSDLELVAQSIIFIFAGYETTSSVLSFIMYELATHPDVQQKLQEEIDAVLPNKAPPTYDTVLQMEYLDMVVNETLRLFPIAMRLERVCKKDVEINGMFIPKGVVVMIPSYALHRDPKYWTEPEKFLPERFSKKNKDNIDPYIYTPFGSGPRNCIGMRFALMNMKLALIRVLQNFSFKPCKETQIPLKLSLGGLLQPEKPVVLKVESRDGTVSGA

Test [11] addresses Muscarinic acetylcholine receptor M1 (Rattus norvegicus) (UniProt P08482). The test is described as follows: qHTS Assay for Antagonists of Acetylcholine Muscarinic M1 Receptor: Kinetic Measurement of Intracellular Calcium Response (AID 943; active = well fitted curve in the direction sought with a large enough effect; an effect the other way counts as inactive or inconclusive; note: potency is the fitted concentration of half-maximal effect; nearly all actives have a fitted effect of over 75% in size). In outline:
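Read-out: peak over basal Fluo-4 fluorescence, kinetic at 1 Hz for 4 min after EC80 carbachol (100 nM final). Rat M1-CHO cells, dye loaded 1 h at 37C, compound added 10 min before agonist.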

Test [12] has as its target Pyruvate kinase (Leishmania mexicana) (UniProt Q27686). Kind of test: qHTS Validation Assay for Inhibitors of Leishmania Mexicana Pyruvate Kinase (AID 945; active = well fitted curve in the direction sought with a large enough effect; an effect the other way counts as inactive or inconclusive;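 note: 0% = DMSO only neutral control wells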). Summed up:
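Purified LmPYK (E451W mutant, 0.2 nM) was incubated 1 h at room temperature with 0.5 mM PEP and 0.1 mM ADP in 50 mM imidazole pH 7.2, 50 mM KCl, 7 mM MgCl2; ATP formed was read by PKLight luminescence, normalized to DMSO wells.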

Test [13] has as its target Pyruvate kinase PKM (Homo sapiens) (UniProt P14618). The test is described as follows: qHTS Assay for Activators of Human Muscle Pyruvate Kinase (AID 954; active = well fitted curve in the direction sought with a large enough effect, not every such curve was filed as active;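 note: 0% = uninhibited enzyme and -100% = no enzyme or full thiadiazolimine inhibition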). Summed up:
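ATP production by PKM2 detected via luciferase luminescence after 1 h room-temperature reaction (0.1 nM enzyme, PEP at Km 0.5 mM, ADP 0.1 mM, pH 7.2 imidazole buffer). Inhibition scaled to no-enzyme control; activation referenced to 0.3 nM enzyme wells.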

Test [14] has as its target Alpha-galactosidase A (Homo sapiens) (UniProt P06280). The test is described as follows: Counterscreen for Glucocerebrosidase Inhibitors: qHTS Assay for Human alpha-Galactosidase at pH 4.5 (AID 992; active = well fitted curve in the direction sought with a large enough effect; an effect the other way counts as inactive or inconclusive; note: 0% is about no effect). In outline: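 Fluorogenic 1536-well qHTS at pH 4.5 (citrate, Tween-20): 2 nM enzyme, 80 uM 4-MU-alpha-galactoside, 20 min room temperature, NaOH/glycine stop. Titration 0.7 nM to 77 uM, data normalized to no-enzyme and full-activity controls, Hill-fitted AC50.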

Test [15] deals with alpha-glucosidase (Oryza sativa, rice) (UniProt Q653V4). The test is described as follows: Counterscreen for Glucocerebrosidase Inhibitors: qHTS Assay for Rice alpha-Glucosidase at pH 5.0 (AID 997; active = well fitted curve in the direction sought with a large enough effect; an effect the other way counts as inactive or inconclusive;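 note: 0% = full activity with enzyme and -100% = basal without enzyme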). In outline:
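Endpoint fluorogenic assay at pH 5.0: compounds (0.7 nM to 77 uM) titrated against 4 nM rice enzyme and 400 uM 4-MU-alpha-glucoside for 20 min at room temperature; NaOH/glycine stop, read ex 365/em 440 nm, Hill-fitted AC50.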

Test [16] is described as follows: qHTS Assay for Identification of Small Molecule Agonists for Hypoxia Response Element Signaling Pathway (AID 914; active = well fitted activation curve with a large enough effect in the signal ratio, with a control signal flat, not every such curve was filed as active; the % refers to the signal ratio; note: % of control where 0% means no effect). The following applies: ME-180 (cervical carcinoma) HRE-bla reporter, beta-lactamase ratio, CoCl2, 17 h; activation: stronger effect = higher value. In outline: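 AC50 values come from titration-series %Activity, taken as the 460/530nm ratio of CCF4 fluorescence (excitation 405nm). CellSensor HRE-bla ME-180 cells were treated 17 hours at 37 C with compound plus an EC50 level of CoCl2.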

Test [17] concerns the target Cytochrome P450 2D6 (Homo sapiens) (UniProt P10635). The test is described as follows: qHTS Assay for Inhibitors and Substrates of Cytochrome P450 2D6 (AID 891; active = well fitted curve in the direction sought with a large enough effect; an effect the other way counts as inactive or inconclusive; note: potency is the fitted concentration of half-maximal effect; nearly all actives have a fitted effect of over 60% in size). Summed up:
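Luminescent read-out of luciferin formed by 5 nM human CYP2D6 demethylating 30 uM Luciferin-ME EGE (Km level) over 60 min at room temperature after NADPH regeneration addition. Data normalized to full inhibition by 1.43 uM quinidine.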

Test [18] concerns the target Cytochrome P450 2C19 (Homo sapiens) (UniProt P33261). The test is described as follows: qHTS Assay for Inhibitors and Substrates of Cytochrome P450 2C19 (AID 899; active = well fitted curve in the direction sought with a large enough effect; an effect the other way counts as inactive or inconclusive; note: % is set by controls: 0 for no effect and ±100 for the full control effect; nearly all actives have a fitted effect of over 60% in size). Summed up: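 Human CYP2C19 (5nM) with Luciferin-H EGE at 10uM (its KM) in 50mM KPO4 was preincubated with compound for 10 min at 37C. NADPH regeneration started a 60 min 37C reaction. Luciferin was read by luminescence, normalized to 57uM ketoconazole.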

Values without a mark were called inactive. Inconclusive results are not listed. Active and inactive are the calls of the source. Unless noted, calls come from the whole dose curve; as a rule, active = well fitted curve in either direction with a large enough effect (not every such curve was filed as active); inconclusive = small, poorly fitted or top-dose-only effect, or another doubt; inactive = flat fitted curve, though single readings scatter.

Chain of Cytochrome P450 1A2 (Homo sapiens) (P05177 whole entry, looked up): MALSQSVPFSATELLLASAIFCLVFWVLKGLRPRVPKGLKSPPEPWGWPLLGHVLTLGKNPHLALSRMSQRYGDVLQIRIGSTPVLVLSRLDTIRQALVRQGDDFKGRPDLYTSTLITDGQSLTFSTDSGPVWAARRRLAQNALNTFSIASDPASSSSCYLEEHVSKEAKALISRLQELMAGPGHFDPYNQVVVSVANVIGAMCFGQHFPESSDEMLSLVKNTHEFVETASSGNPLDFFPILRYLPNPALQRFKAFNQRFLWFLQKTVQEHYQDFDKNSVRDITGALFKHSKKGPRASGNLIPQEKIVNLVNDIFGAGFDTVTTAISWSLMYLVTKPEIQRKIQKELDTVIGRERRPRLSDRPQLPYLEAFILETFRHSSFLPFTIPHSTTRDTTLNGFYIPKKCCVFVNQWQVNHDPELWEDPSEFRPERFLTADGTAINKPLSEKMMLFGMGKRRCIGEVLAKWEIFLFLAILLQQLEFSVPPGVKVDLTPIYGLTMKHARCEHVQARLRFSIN
Chain of 3',5'-cyclic-AMP phosphodiesterase 4B (Homo sapiens) (Q07343 whole entry, looked up): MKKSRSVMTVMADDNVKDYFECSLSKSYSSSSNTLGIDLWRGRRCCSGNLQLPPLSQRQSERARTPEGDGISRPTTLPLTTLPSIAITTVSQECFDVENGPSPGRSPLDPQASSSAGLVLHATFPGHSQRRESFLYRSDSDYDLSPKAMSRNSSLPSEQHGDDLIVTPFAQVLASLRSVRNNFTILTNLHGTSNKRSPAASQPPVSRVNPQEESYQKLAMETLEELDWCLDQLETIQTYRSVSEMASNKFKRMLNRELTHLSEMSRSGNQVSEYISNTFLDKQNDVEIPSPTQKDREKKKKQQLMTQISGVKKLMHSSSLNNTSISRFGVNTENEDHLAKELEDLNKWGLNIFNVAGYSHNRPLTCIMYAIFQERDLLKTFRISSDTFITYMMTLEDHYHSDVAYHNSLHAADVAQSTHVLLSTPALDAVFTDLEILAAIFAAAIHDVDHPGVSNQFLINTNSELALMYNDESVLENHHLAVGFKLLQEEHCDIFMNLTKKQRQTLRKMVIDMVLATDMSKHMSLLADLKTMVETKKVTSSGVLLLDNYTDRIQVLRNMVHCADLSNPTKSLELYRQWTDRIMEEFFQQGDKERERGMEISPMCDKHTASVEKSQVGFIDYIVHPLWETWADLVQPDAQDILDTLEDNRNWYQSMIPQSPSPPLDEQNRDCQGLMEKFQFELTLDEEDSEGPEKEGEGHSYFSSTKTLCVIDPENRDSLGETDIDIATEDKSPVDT
Chain of Cytochrome P450 2D6 (Homo sapiens) (P10635 whole entry, looked up): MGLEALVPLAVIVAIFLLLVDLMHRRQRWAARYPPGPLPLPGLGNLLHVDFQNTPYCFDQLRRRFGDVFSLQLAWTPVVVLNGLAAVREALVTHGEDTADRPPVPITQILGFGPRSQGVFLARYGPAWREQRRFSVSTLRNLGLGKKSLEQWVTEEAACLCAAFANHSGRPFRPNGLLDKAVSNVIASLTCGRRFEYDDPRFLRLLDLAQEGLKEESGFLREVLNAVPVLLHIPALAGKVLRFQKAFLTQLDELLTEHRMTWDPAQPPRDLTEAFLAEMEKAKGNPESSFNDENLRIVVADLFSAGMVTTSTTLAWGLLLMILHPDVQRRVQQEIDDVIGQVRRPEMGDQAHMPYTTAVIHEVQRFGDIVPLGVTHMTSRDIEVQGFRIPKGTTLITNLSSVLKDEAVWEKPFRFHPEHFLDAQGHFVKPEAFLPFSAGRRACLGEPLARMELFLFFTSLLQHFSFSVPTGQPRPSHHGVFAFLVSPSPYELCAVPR
Chain of Alpha-galactosidase A (Homo sapiens) (P06280 whole entry, looked up): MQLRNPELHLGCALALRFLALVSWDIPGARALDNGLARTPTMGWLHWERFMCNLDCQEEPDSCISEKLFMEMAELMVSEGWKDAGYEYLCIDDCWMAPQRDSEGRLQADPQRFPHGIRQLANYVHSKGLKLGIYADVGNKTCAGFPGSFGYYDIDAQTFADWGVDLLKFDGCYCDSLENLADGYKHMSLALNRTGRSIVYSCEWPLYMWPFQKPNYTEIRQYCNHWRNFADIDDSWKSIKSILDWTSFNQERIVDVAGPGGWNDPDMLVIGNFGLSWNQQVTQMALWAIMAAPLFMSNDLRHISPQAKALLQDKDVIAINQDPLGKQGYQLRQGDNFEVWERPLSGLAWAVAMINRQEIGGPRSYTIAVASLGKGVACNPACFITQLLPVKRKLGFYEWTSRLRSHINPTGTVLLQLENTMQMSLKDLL
Chain of Cytochrome P450 2C19 (Homo sapiens) (P33261 whole entry, looked up): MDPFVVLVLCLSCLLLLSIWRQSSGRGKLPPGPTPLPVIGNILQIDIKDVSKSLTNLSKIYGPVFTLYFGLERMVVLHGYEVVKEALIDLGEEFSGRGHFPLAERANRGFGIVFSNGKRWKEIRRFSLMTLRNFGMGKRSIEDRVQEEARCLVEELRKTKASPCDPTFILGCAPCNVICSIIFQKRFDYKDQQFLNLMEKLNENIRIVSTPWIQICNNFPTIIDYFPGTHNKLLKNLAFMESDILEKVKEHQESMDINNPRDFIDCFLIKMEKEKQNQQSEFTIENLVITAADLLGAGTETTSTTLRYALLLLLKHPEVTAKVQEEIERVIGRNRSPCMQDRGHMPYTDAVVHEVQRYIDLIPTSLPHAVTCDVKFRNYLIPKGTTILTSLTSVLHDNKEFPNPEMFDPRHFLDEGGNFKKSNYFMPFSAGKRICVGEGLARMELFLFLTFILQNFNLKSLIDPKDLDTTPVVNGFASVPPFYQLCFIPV
Chain of Muscarinic acetylcholine receptor M1 (Rattus norvegicus) (P08482 whole entry, looked up): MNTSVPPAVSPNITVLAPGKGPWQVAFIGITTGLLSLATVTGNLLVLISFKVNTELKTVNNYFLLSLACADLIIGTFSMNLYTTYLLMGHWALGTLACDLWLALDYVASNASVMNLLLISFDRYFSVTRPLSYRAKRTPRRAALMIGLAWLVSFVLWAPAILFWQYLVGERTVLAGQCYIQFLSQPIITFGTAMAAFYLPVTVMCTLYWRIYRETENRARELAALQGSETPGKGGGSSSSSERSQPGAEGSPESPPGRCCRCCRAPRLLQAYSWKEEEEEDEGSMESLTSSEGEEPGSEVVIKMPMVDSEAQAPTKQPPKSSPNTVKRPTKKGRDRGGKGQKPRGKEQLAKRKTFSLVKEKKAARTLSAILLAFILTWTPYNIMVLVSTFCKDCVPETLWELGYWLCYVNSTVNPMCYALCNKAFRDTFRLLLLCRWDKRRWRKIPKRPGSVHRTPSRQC
Chain of Pyruvate kinase (Leishmania mexicana) (Q27686 2-499 E452W): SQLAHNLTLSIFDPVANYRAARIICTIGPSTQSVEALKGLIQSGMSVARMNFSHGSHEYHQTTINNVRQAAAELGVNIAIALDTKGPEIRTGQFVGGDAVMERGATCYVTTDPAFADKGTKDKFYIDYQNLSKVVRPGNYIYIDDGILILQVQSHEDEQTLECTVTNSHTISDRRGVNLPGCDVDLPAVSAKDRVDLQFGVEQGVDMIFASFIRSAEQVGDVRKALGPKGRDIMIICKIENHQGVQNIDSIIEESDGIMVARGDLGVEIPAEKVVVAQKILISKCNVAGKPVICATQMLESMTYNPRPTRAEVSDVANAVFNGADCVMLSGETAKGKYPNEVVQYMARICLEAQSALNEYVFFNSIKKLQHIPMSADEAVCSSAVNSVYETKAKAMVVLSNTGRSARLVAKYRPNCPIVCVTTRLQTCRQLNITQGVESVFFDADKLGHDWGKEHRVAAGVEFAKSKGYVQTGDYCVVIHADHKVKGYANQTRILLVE

On to `Cc1cc(Cc2cc(Cc3cc(C)cc(C(C)(C)C)c3O)c(C)cc2C)c(O)c(C(C)(C)C)c1`, for which the activity change, negative = inhibition in test [1] was -2.73% [at 7.69 µM]; in [2], -17.2% [at 2.29 µM]; in test [6], -4.33% [at 11.4 µM]. In addition, in test [3], the activity, negative = inhibition was -3.85% [at 7.69 µM]. Also, the Potency in [4] is > 46 µM; in [5], > 9.22 µM; in [8], 3.16 µM (active). The Potency entry in test [7] was “inactive”.
For the compound `Nc1nonc1OCCc1ccccc1`, the activity change, negative = inhibition in test [1] is 2.66%; in test [9], 3.18%. In addition, the activity, negative = inhibition in test [3] is -6.28%.
In the case of `COc1cccc2c1[C@@H]1CN(CCCCn3c(=O)[nH]c4c(sc5ncc(-c6ccccc6)nc54)c3=O)C[C@H]1CO2`, the activity change, negative = inhibition in [1] is 4.55% [at 38 µM]. Besides, the Potency in [2] is 31.6 µM (active); in test [4], > 46 µM; in test [5] it was > 46 µM; in test [11], 11.2 µM (active). The activity, negative = inhibition in test [3] was 22.8% [at 38 µM]. Besides, the Potency result in [7], in test [10] and in test [12] was “inactive” throughout. Further, the compound was classed as inactive in [13], in [14] and in test [15].
On to `COc1ccc2c(c1)CN([C@H](C)[C@@H]1CC[C@@H]3[C@H]4CC[C@H]5C[C@@H](O)CC[C@@]5(C)[C@H]4CC[C@]31C)CO2`, for which the values for the activity change, negative = inhibition in test [1], in test [2] and in [6] were 23.1% [at 7.69 µM], -18% [at 2.29 µM] and -1.53% [at 11.4 µM], respectively. The activity, negative = inhibition in test [3] is -2.48% [at 7.69 µM]. In addition, the figures for the Potency in test [4] and in [5] were > 46 µM and > 9.22 µM, respectively. Also, in test [7], the Potency result was “inactive”. Further, the activation in test [16] was 15.9%.
In the case of `CCOC(=O)CNC(=O)Nc1ccccc1C(=O)OC`, the activity change, negative = inhibition is -9.77% in test [1] and 12.3% in test [9]. Moreover, the activity, negative = inhibition in test [3] was 11.5%.
For `Cc1ccc(N2C(=O)C3ON(c4ccccc4)C(c4ccncc4)C3C2=O)cc1` (stereo unspecified), in that order: 5.13%, 9.45% and -10.5%.
The corresponding values for `CN1C(=O)C2(c3ccccc31)C1CCCC=C1C(C#N)=C(N)C2(C#N)C#N` (stereo unspecified) are -21.4%, -15.5% and -7.56%.
The corresponding values for `Cc1ccc(C2/C(=C(/O)c3ccc(OC(C)C)cc3)C(=O)C(=O)N2CCN2CCOCC2)cc1` (stereo unspecified) are 0.482%, 10.1% and -12.8%.
Consider `CCOC(=O)CC1=C(C(=O)OCC)C(c2ccc(OC)c(OC)c2)C(C#N)=C(N)O1` (stereo unspecified), for which the figures for the activity change, negative = inhibition in test [1] and in test [9] were 1.15% and -21.5%, respectively. Also, the activity, negative = inhibition in [3] is 5.77%.
On to `CCN1CCC[C@@H]1CNC(=O)c1c(OC)ccc(I)c1O`, for which the activity change, negative = inhibition in [1] was -2.43% [at 38 µM]. Moreover, the Potency in test [2] is 15.8 µM (active); in [5], > 46 µM; in test [17], 0.199 µM (active). Further, in test [3], the activity, negative = inhibition was -4.45% [at 38 µM]. The Potency entry in [6] and in test [18] was “inactive” each time.
With `CO[C@H]1C=CO[C@@]2(C)Oc3c(C)c(O)c4c(O)c(c(C=NN5CCN(C)CC5)c(O)c4c3C2=O)NC(=O)C(C)=CC=C[C@H](C)[C@H](O)[C@@H](C)[C@@H](O)[C@@H](C)[C@H](OC(C)=O)[C@@H]1C`, the activity change, negative = inhibition is -3.11% in test [1] and 18.4% in test [9]. For the same compound, in [3], the activity, negative = inhibition is 1.14%.
